Calls of active or inactive are those of the source.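 How the source made its calls, unless noted: active means inhibition above 20% together with a positive visual image hit; inconclusive means visual image hit but inhibition not above 20%; inactive means no visual image hit.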

Experiment [1] is described as follows: inhibitors of TNFa-induced NFkB p65 translocation, primary screen, imaging, HUVEC, MLSMR starter and 10KST1 sets (AID 438).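 Further: compound added about 3h40 before a 20 min TNFalpha stimulation.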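 On inhibition: signal is the nuclear over cytoplasmic p65 intensity ratio per well.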 Conditions: HUVEC TNFa-induced p65 nuclear translocation; cell count: measured here: nuclei count (cytotoxicity indicator), at 2.08 µM; inhibition: at 2 µM, stronger effect = higher value, 0% TNFa-plus-vehicle, 100% no-TNFa wells.
Experiment [2] in a line: inhibitors of mutant huntingtin aggregation, primary screen, imaging, exon1htt(103Q)mCFP cells, high-content imaging (AID 483;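 active means visual image review flags a hit and inhibition of aggregation exceeds 20%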;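 further: compound exposure lasted 3 days before fixation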;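 on nuclei count: percent of the per-plate median nuclei count of sample wells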). Conditions: exon1htt(103Q)mCFP cell line, aggregate imaging, at 2 µM; inhibition of aggregation: stronger effect = higher value; nuclei count: measured here: cell count, toxicity.
A short description of experiment [3]: inhibitors of E-selectin induction by TNFa, primary screen, imaging, HUVEC, immunofluorescence, MLSMR starter and 10KST1 sets (AID 487;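 active means visually confirmed hit in the image check and inhibition above 20%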;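 on inhibition: signal is fraction of cell area covered by stained E-selectin grains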;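 on nuclei count: 100% = median nuclei count of all wells on the same plate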). Particulars: HUVEC TNFalpha-induced E-selectin immunofluorescence imaging, at 2 µM; inhibition: stronger effect = higher value; nuclei count: measured here: cell number, toxicity.
In experiment [4] the target is Voltage-gated potassium channel subunit beta-2 (Rattus norvegicus) (UniProt P62483). Briefly: KvBeta enzyme negative modulators, primary screen, biochemical, NADPH fluorescence (AID 622;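 active means fluorescence slope higher than the sample average by over 3 SD, cut at about -0.22 in these data, passing the limit was not always enough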;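 further: slope of raw intensity against log time taken from 70 to 1610 s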). Particulars: recombinant KvBeta, 4-cyanobenzaldehyde reduction, at 10 µM, stronger effect = higher value.
Voltage-gated potassium channel subunit beta-2 (Rattus norvegicus), sequence (P62483 whole entry, looked up): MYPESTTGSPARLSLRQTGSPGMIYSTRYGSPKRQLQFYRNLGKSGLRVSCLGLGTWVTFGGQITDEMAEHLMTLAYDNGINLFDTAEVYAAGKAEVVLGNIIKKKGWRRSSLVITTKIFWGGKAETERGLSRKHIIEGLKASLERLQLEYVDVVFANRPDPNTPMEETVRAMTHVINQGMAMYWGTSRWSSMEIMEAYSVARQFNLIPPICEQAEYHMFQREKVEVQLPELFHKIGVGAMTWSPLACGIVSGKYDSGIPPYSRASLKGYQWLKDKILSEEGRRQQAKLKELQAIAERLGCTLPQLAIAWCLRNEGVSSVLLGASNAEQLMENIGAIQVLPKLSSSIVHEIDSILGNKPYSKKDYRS
For experiment [5] the target is unchanged. Description: KvBeta positive modulators, primary screen, biochemical, NADPH fluorescence (AID 623;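 active means NADPH fluorescence slope more negative than the mean of all samples by about 3 SD, 99.7% confidence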;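 further: fluorescence intensity change per second fitted from 20 to 320 s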). Particulars: Recombinant KvBeta, NADPH fluorescence decrease slope, 10 min; at 10 µM; stronger effect = lower value.
For experiment [6], the target named is Alpha-2C adrenergic receptor (Homo sapiens) (UniProt P18825). Briefly: modulators of alpha2C/GIRK thallium flux, primary screen, cell-based, HEK293 alpha2C/GIRK1/2 (AID 624;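 active means fluorescence slope after compound addition differing from the mean of all screened samples at 99.7% confidence, in either direction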;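 further: slope of fluorescence ratio to pre-addition baseline per second over 15 to 24 s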). Particulars: thallium flux BTC fluorescence, at 10 µM, actives lie on both sides.
Alpha-2C adrenergic receptor (Homo sapiens), sequence (P18825 whole entry, looked up): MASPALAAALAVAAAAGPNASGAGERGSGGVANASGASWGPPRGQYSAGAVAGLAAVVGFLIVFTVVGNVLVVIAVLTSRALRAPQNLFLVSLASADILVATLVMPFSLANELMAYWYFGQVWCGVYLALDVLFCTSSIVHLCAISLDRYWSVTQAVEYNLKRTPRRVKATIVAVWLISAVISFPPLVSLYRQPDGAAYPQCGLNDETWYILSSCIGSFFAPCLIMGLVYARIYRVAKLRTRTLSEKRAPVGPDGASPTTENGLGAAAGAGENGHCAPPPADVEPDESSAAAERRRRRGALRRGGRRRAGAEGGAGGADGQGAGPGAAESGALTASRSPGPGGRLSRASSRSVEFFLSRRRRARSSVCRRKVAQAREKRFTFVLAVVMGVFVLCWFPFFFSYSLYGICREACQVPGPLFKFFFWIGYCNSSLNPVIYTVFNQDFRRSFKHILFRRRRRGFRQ
The nature of experiment [7]: inhibitors of Sendai virus-induced IRF3 signaling, primary screen, TLR/RLR signaling modifier project, cell-based, Sendai virus stimulus, luciferase, 10K MLSCN set (AID 602276;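 active means inhibition at or above 50% at 10 µM; inactive means inhibition below 50%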;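 further: firefly luciferase from ISG56 promoter only with Renilla not read in this screen; 0% = Sendai virus plus DMSO and 100% = medium plus DMSO without virus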). Particulars: HEK293 RL24 IRF3 luciferase reporter, at 10 µM, stronger effect = higher value. A general note: In a reporter assay the amount or activity of a reporter protein is the signal.
Experiment [8] can be described thus: inhibitors of poly I:C-induced TLR3 signaling, primary screen, cell-based, poly I:C stimulus, luciferase, 10K MLSCN set (AID 602277;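 active means inhibition of the reporter signal at or above 50%; inactive means inhibition below 50%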). Particulars: HEK293-TLR3 RL24 IRF3 luciferase reporter, at 10 µM, stronger effect = higher value.

On to `CCOC(=O)c1cnn(-c2sc(C(=O)OCC)c(C)c2C(=O)OCC)c1N`, for which, in experiment [1], the cell count was 451. The inhibition in experiment [1] is -1.9% (inactive); in experiment [3], -5.8% (inactive); in experiment [7], 7.68% (inactive); in experiment [8], -49.4% (inactive). Also, the inhibition of aggregation in experiment [2] is -35.1% (inactive). The nuclei count in experiment [2] stood at 99.7%; in experiment [3], 115%. For the same molecule, the fluorescence slope in experiment [4] was -0.517 (inactive). Further, the NADPH fluorescence slope in experiment [5] was 2.2e-05 (inactive). Besides, in experiment [6], the slope was 0.00627 (inactive).
In the case of `Cc1cc(C)n(-c2ccc3cccc(NS(C)(=O)=O)c3n2)n1`, in experiment [1], the cell count was 221. Further, the inhibition in experiment [1] was 13.2% (inactive); in experiment [3] it was 26.7% (inactive); in experiment [7], 11% (inactive); in experiment [8], 12.8% (inactive). For the same molecule, the inhibition of aggregation in experiment [2] is -10.7% (inactive). For the same molecule, the nuclei count came to 76.6% in experiment [2] and 107% in experiment [3]. Further, in experiment [4], the fluorescence slope is -0.392 (inactive). Further, the NADPH fluorescence slope in experiment [5] is -3.1e-05 (inactive). The slope in experiment [6] is 0.00539 (inactive).
`COc1ccc(NC(=O)CN2CCN(S(=O)(=O)c3ccc(Cl)cc3)CC2)cc1`: the cell count in experiment [1] worked out at 333. Further, the inhibition in experiment [1] is 1.1% (inactive); in experiment [3], 5% (inactive); in experiment [7] it was 11.8% (inactive); in experiment [8], 17.3% (inactive). Moreover, in experiment [2], the inhibition of aggregation was 17.3% (inactive). Also, the nuclei count stood at 123% in experiment [2] and 116% in experiment [3]. For the same molecule, the fluorescence slope in experiment [4] was -0.411 (inactive). Moreover, the NADPH fluorescence slope in experiment [5] was -2.8e-05 (inactive). In addition, in experiment [6], the slope is 0.00382 (inactive).
On to `Cc1ccccc1OCC(O)CN` (centres undefined), for which the cell count in experiment [1] is 298. In addition, the inhibition is 15.6% (inactive) in experiment [1], 14.2% (inactive) in experiment [3], -20.3% (inactive) in experiment [7] and -17.4% (inactive) in experiment [8]. For the same molecule, the inhibition of aggregation in experiment [2] was 32.2% (active). For the same molecule, the nuclei count was found to be 104% in experiment [2] and 95.6% in experiment [3]. In addition, the fluorescence slope in experiment [4] was -0.542 (inactive). In addition, the NADPH fluorescence slope in experiment [5] was 1.7e-05 (inactive). In addition, the slope in experiment [6] was 0.00273 (inactive).
Turning to `S=c1[nH]nc(-c2cccc(Br)c2)o1`, the cell count in experiment [1] came out at 242. Further, the inhibition in experiment [1] was 12.7% (inactive); in experiment [3] it was -57.8% (inactive); in experiment [7], 4.14% (inactive); in experiment [8], 8.86% (inactive). The inhibition of aggregation in experiment [2] is 15.6% (inactive). For the same molecule, the nuclei count in experiment [2] was found to be 110%; in experiment [3] it was 120%. The fluorescence slope in experiment [4] was -0.361 (inactive). Moreover, the NADPH fluorescence slope in experiment [5] was 1.9e-05 (inactive). Also, in experiment [6], the slope is 0.0039 (inactive).
Regarding `CCN(CC)c1nc(N(CC)CC)[nH]c(=O)n1`, the cell count in experiment [1] came to 477. Also, the inhibition was -6.5% (inactive) in experiment [1], -0.4% (inactive) in experiment [3], 3.82% (inactive) in experiment [7] and -16% (inactive) in experiment [8]. The inhibition of aggregation in experiment [2] was 15.2% (inactive). For the same molecule, the nuclei count worked out at 92.1% in experiment [2] and 59.6% in experiment [3]. For the same molecule, the fluorescence slope in experiment [4] is -0.512 (inactive). Further, the NADPH fluorescence slope in experiment [5] is -3.2e-05 (inactive). For the same molecule, in experiment [6], the slope is 0.00579 (inactive).
Take `O=C(Nc1ccccc1)C1=C(O)CC(c2ccoc2)CC1=Nc1ccccc1` (centres undefined): in experiment [1], the cell count came out at 321. Besides, the inhibition in experiment [1] was -2.1% (inactive); in experiment [3] it was -80.4% (inactive); in experiment [7] it was 4% (inactive); in experiment [8], 16.9% (inactive). The inhibition of aggregation in experiment [2] is 7.8% (inactive). For the same molecule, the nuclei count in experiment [2] turned out to be 94.4%; in experiment [3], 121%. Further, the fluorescence slope in experiment [4] is -0.422 (inactive). Also, the NADPH fluorescence slope in experiment [5] is -5.7e-05 (inactive). For the same molecule, the slope in experiment [6] was 0.00565 (inactive).
Consider `CCOC(=O)CSc1nnc(Cn2c(=O)sc3ccccc32)n1C`, for which, in experiment [1], the cell count is 475. Also, the inhibition was -8.3% (inactive) in experiment [1], -24.8% (inactive) in experiment [3], 8.16% (inactive) in experiment [7] and 33.4% (inactive) in experiment [8]. The inhibition of aggregation in experiment [2] is 20.2% (inactive). For the same molecule, the nuclei count in experiment [2] is 106%; in experiment [3], 114%. Further, the fluorescence slope in experiment [4] is -0.576 (inactive). The NADPH fluorescence slope in experiment [5] was -4.8e-05 (inactive). In addition, the slope in experiment [6] is 0.00614 (inactive).
Take `Cc1cc(Nc2ccccc2)n(-c2ccccc2)n1`: the cell count in experiment [1] stood at 329. Also, the inhibition was -3.3% (inactive) in experiment [1], -44.7% (inactive) in experiment [3], -15% (inactive) in experiment [7] and -36.8% (inactive) in experiment [8]. Besides, the inhibition of aggregation in experiment [2] was 27.4% (inactive). In addition, the results for the nuclei count in experiment [2] and in experiment [3] were 114% and 128%, respectively. Moreover, the fluorescence slope in experiment [4] was -0.499 (inactive). In addition, the NADPH fluorescence slope in experiment [5] was -2.4e-05 (inactive). Besides, the slope in experiment [6] was 0.00371 (inactive).
For `O=C1c2ccccc2S(=O)(=O)N1Cc1nnc(-c2ccccc2Br)o1`, in experiment [1], the cell count amounted to 536. Moreover, the inhibition in experiment [1] was -4.9% (inactive); in experiment [3], 51.8% (active); in experiment [7], 16.6% (inactive); in experiment [8], 20.8% (inactive). Also, the inhibition of aggregation in experiment [2] is -9.2% (inactive). For the same molecule, the values for the nuclei count in experiment [2] and in experiment [3] were 106% and 99.5%, respectively. Further, in experiment [4], the fluorescence slope was -0.488 (inactive). In experiment [5], the NADPH fluorescence slope is -6e-05 (inactive). The slope in experiment [6] was 0.00709 (inactive).
For the molecule `O=C(COc1ccc2ccccc2c1)N1CCCC1`, the cell count in experiment [1] was determined as 315. Also, the inhibition is -1.8% (inactive) in experiment [1], -27.1% (inactive) in experiment [3], -31.9% (inactive) in experiment [7] and -85% (inactive) in experiment [8]. The inhibition of aggregation in experiment [2] was 4% (inactive). The nuclei count in experiment [2] stood at 77.8%; in experiment [3] it was 97.9%. Besides, the fluorescence slope in experiment [4] is -0.28 (inactive). In experiment [5], the NADPH fluorescence slope was -1.8e-06 (inactive). Moreover, the slope in experiment [6] is 0.00518 (inactive).
As to `CCOc1ccccc1-n1c(SCC(=O)NC2CCCC2)nnc1-c1ccoc1C`, in experiment [1], the cell count was found to be 588. Also, the inhibition was -9.5% (inactive) in experiment [1], 83.6% (inactive) in experiment [3], 1.09% (inactive) in experiment [7] and 11.6% (inactive) in experiment [8]. Moreover, in experiment [2], the inhibition of aggregation is 35.7% (inactive). The nuclei count in experiment [2] came to 77.1%; in experiment [3] it was 62.7%. For the same molecule, in experiment [4], the fluorescence slope is -0.543 (inactive). For the same molecule, in experiment [5], the NADPH fluorescence slope is 1.9e-05 (inactive). Also, the slope in experiment [6] is 0.00524 (inactive).
As for `CCOc1ccc(NC(=O)Cn2nnc(-c3ccccc3F)n2)cc1`, in experiment [1], the cell count was 513. Besides, the inhibition in experiment [1] is -2.7% (inactive); in experiment [3], -32.4% (inactive); in experiment [7] it was 9.14% (inactive); in experiment [8], 12.8% (inactive). In experiment [2], the inhibition of aggregation is 19% (inactive). Moreover, the nuclei count amounted to 88.3% in experiment [2] and 103% in experiment [3]. The fluorescence slope in experiment [4] is -0.539 (inactive). Moreover, the NADPH fluorescence slope in experiment [5] is 2.1e-05 (inactive). Further, in experiment [6], the slope is 0.00657 (inactive).
Take `Cc1cc(C(=O)CSc2nnc(-c3ccco3)o2)c(C)n1CC1COc2ccccc2O1` (centres undefined): the cell count in experiment [1] was found to be 393. The inhibition in experiment [1] is 0% (inactive); in experiment [3], -115% (inactive); in experiment [7], 9.81% (inactive); in experiment [8] it was 3.57% (inactive). Also, the inhibition of aggregation in experiment [2] is 15.2% (inactive). Also, the nuclei count in experiment [2] turned out to be 90.2%; in experiment [3] it was 105%. For the same molecule, the fluorescence slope in experiment [4] is -0.516 (inactive). For the same molecule, the NADPH fluorescence slope in experiment [5] is -2.2e-05 (inactive). The slope in experiment [6] is 0.00446 (inactive).

As usually defined, the inhibition is the change of the read-out against control, counted positive when it falls.

The values above are taken from PubChem BioAssay.
